Source: PubChem BioAssay (NCI)
Compounds without any hit were thinned out: in the full panel of roughly 79,000, 15% have a hit. Cut-off read from the data, not from the text of the source: active = growth inhibition above about 70%; inactive = the rest.

Assays:
[1] = NCI Yeast Anticancer Drug Screen. Data for the rad50 strain (AID 155);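 note: 0% = growth of vehicle-only cultures of the same strain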; details: S. cerevisiae rad50 strain growth inhibition; at 50.0 µM; stronger effect = higher value
Outline: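 Growth of the mutant yeast was measured after compound exposure and referenced to vehicle-treated cultures.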

[2] = NCI Yeast Anticancer Drug Screen. Data for the mec2-1 strain (AID 157); details: S. cerevisiae mec2-1 strain, at 50.0 µM, stronger effect = higher value
Outline: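 mec2-1 yeast strain, carrying an alteration in DNA damage repair or cell cycle control, was exposed to compounds; growth inhibition was measured relative to vehicle-treated controls.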

[3] = NCI Yeast Anticancer Drug Screen. Data for the sgs1 mgt1 strain (AID 161);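 note: 0% = growth of cultures given vehicle only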; details: S. cerevisiae sgs1 mgt1 strain, at 50.0 µM, stronger effect = higher value
Outline: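 This yeast growth screen uses a strain with defined DNA-repair lesions; compound-treated growth is compared with vehicle-treated growth.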

[4] = NCI Yeast Anticancer Drug Screen. Data for the cln2 rad14 strain (AID 165);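 note: 0% = growth equal to vehicle treated cultures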; details: S. cerevisiae cln2 rad14 strain, at 50.0 µM, stronger effect = higher value
Outline: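 Yeast carrying cln2 and rad14 alterations (cell cycle control and DNA damage repair) were exposed to compounds. Growth inhibition was measured against vehicle-treated controls.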

[5] = NCI Yeast Anticancer Drug Screen. Data for the bub3 strain (AID 167); details: S. cerevisiae bub3 mutant strain, at 50.0 µM, stronger effect = higher value
Outline: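 Whole-cell yeast assay. The mutant strain was incubated with compounds, and growth inhibition was determined by comparison with vehicle-treated cells.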

[6] = NCI Yeast Anticancer Drug Screen. Data for the mlh1 rad18 strain (AID 175); details: S. cerevisiae mlh1 rad18 strain growth inhibition; at 50.0 µM; stronger effect = higher value
Outline: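 Growth inhibition of the yeast strain was measured after compound exposure and expressed relative to vehicle-treated controls. The strain carries defined defects in DNA damage repair.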

Measured: growth inhibition

Cc1ccnn1CCc1ccc(Cl)cc1Cl
inactive: [1] 18.1% | [2] 15.3% | [3] 34.1% | [4] 11.4% | [5] 29.5% | [6] -4.55%

Nc1ccc(N=Nc2ccc(C(=O)O)cc2)cc1
inactive: [1] -32.9% | [2] -48% | [3] 18.1% | [4] 3% | [5] -26.4% | [6] -7.6%

COc1ccc(CCc2ccc(OC)c(OCc3ccccc3)c2)cc1COc1ccccc1
inactive: [1] 41.9% | [2] 0.45% | [3] 22.1% | [4] 3.85% | [5] -1.8% | [6] 5.95%

CSC(C(O)C(O)C(O)C(O)CO)n1cnc2c(=S)nc[nH]c21 (stereo not given)
inactive: [1] 1.1% | [2] 5.7% | [3] 5.75% | [4] 19.6% | [5] 11.3% | [6] 9%

COc1ccc(C2OCC(c3ccccc3)O2)cc1 (stereo not given)
inactive: [1] -13.4% | [2] -7.65% | [3] -18.5% | [4] -37% | [5] 3.15% | [6] -29.1%

O=S(=O)(Nc1c(Cl)c(Cl)c(NS(=O)(=O)c2ccccc2)c(Cl)c1Cl)c1ccccc1
inactive: [1] 46.2% | [2] 0.6% | [3] 13.4% | [4] -5.6% | [5] 4.55% | [6] 15.5%

COc1ccc(CCC2c3cc(OC)c(OC)cc3CCN2C)cc1OC (stereo not given)
inactive: [1] -41.5% | [2] -15.7% | [3] -6.75% | [4] 5.35% | [5] -19.9% | [6] -4.85%

S=C(Nc1ccccc1)c1ccccc1
inactive: [1] -23.2% | [2] -16.5% | [3] -5.25% | [4] -29.3% | [5] -5.1% | [6] 16.1%

CCOC1=C([N+](=O)[O-])C(c2ccccc2)NC1=O (stereo not given)
inactive: [1] 10.8% | [2] -0.6% | [3] -3% | [4] 15.1% | [5] -35.3% | [6] 11.7%

CSSC(SSC)C(SSC)SSC
inactive: [1] -4.7% | [2] 4.2% | [3] 43.4% | [4] 1.4% | [5] 36.8% | [6] 47.8%

O=NSC(c1ccccc1)(c1ccccc1)c1ccccc1
inactive: [1] 1.65% | [2] -24.2% | [3] 1.6% | [4] -28.1% | [5] -9.25% | [6] 0%

C/C(C[n+]1ccccc1)=N\N=C(N)N
inactive: [1] -18.8% | [2] -9.05% | [3] -43.8% | [4] -20.5% | [5] -5.35% | [6] -9.2%

CCN(CC)CCCNc1ccc2ncn3c4ccc(O)cc4c(=O)c1c23
inactive: [1] -14.8% | [2] -36.3% | [3] -54% | [4] 11.8% | [5] -27.8% | [6] -6.65%

O=S(=O)([N-]c1nc2ccccc2nc1-[n+]1ccccc1)c1ccccc1
inactive: [1] 14% | [2] -0.2% | [3] 14.7% | [4] -7.25% | [5] -2.2% | [6] -22.6%

COc1cc2ccc3c[n+]4ccccc4cc3c2cc1OC
inactive: [1] 9.25% | [2] 14.2% | [3] 19.9% | [4] 19.4% | [5] 20.2% | [6] 14%

CC(=O)C1CC[C@@]2(C)C(CC[C@H]3[C@@H]4CCC[C@H]([C@H](C)O)[C@@]4(C)CC[C@@H]32)C1 (stereo not given in full)
inactive: [1] -16.9% | [2] 0.3% | [3] 2.9% | [4] 0.4% | [5] -5.5% | [6] -7.5%

Cc1ccc(S(=O)(=O)NCCCN(CCCNS(=O)(=O)c2ccc(C)cc2)S(=O)(=O)c2ccc(C)cc2)cc1
inactive: [1] -8.25% | [2] -10.8% | [3] -5.1% | [4] -70.5% | [5] -19.4% | [6] -12.2%

CN1CCN(S(=O)(=O)C(c2ccccc2)C2(O)CCCCC2)CC1 (stereo not given)
inactive: [1] -1.3% | [2] 10.2% | [3] 9.05% | [4] -6.25% | [5] -8.15% | [6] 12.2%

CC1OC(OCc2ccc(-c3ccccc3)cc2)CC(N)C1O (stereo not given)
inactive: [1] -1.9% | [2] 28.9% | [3] 24.6% | [4] -6.85% | [5] 29.6% | [6] 2.9%

C/C(=C1/CCOC1=O)c1cccc(/C(C)=C2\CCOC2=O)c1
inactive: [1] 3.9% | [2] 3.55% | [3] -3.05% | [4] -29.4% | [5] 5.35% | [6] 2.75%
